Compound activity deposited in PubChem by National Center for Advancing Translational Sciences (NCATS).
LDHA inh: qHTS assay for inhibitors of human lactate dehydrogenase; purified LDHA, NADH/diaphorase-resazurin fluorescence; active compounds read low; activity change, % (values are at about 110 or 230 µM); L-lactate dehydrogenase A chain (Homo sapiens), P00338; 0.15% of 480,000 active; AID 1347041, 2019; in the data active = activity change below about -30%; inconclusive = mostly about -25% to -30%;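 also: plate controls were DMSO wells for no effect and wells without enzyme for full effect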
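Resorufin fluorescence (ex540/em590), read at 0 and 20 min after diaphorase/resazurin addition, reports the NADH left after a 5 min room-temperature reaction of 2 nM human LDH5 with 0.06 mM NADH and 0.2 mM pyruvate.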
KCNH2 3.1 block: qHTS for Inhibitors of KCHN2 3.1: Mutant qHTS | Potassium voltage-gated channel subfamily H member 2, brain isoform KCNH2 3.1 (human) | U2OS KCNH2 3.1, thallium flux FluxOr; active compounds read low | activity change, % (tested at about 1.8 µM) | 0.95% of 340,000 active | AID 720553, 2013;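 active = maximum activity change below -70%; inconclusive = maximum activity change from -70% to -50%; inactive = maximum activity change above -50%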;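 also: thallium influx rate constant from kinetic fluorescence after stimulation buffer; % is scaled to controls: 0 for no effect and ±100 for the full control effect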
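Kinetic fluorescence (2 min after stimulation buffer) measures Tl+ influx through KCNH2 3.1 expressed by viral transduction in U2OS cells; the rate constant is normalized against DMSO controls serving as positive and negative references.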
ClpP mod: qHTS Assay for Activators of ClpP. ATP-dependent Clp protease proteolytic subunit (Bacillus subtilis (strain 168)), P80244. purified B. subtilis ClpP, FRET peptide cleavage, 20 min. Potency, µM (series often up to 57.5 µM), without a hit: at the top dose activity change, negative = active. 1.9% of 340,000 active; active = well fitted falling curve with a large enough effect; inconclusive = small, poorly fitted or top-dose-only effect; inactive = no such curve, though single readings can be large or run the other way; also: potency is read from the fitted curve at half-maximal effect; the source files actives as falling curves though it sought activators and does not explain the sign; nearly all actives have a fitted effect of over 65% in size
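FRET quenching reversal measured ClpP activation: 10 microg/mL B. subtilis ClpP at pH 8 with the FRET-FV decapeptide, read at 430 nm after 320 nm excitation. The 20-min minus 0-min signal was scaled between DMSO/no-enzyme wells and ADEP (5.8 microM final).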
hERG WT inh: qHTS for Inhibitors of KCHN2 3.1: Wildtype qHTS | Voltage-gated inwardly rectifying potassium channel KCNH2 (Homo sapiens), Q12809 | U2OS, BacMam KCNH2, thallium flux FluxOr; active compounds read low | activity change, % at 1.84 µM | 0.37% of 340,000 active | AID 720551, 2013;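 active = maximum activity change below -70%; inconclusive = maximum activity change between -70% and -50%; inactive = maximum activity change above -50%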; also: % is scaled to controls: 0 for no effect and ±100 for the full control effect
Target sequence (Q12809 whole entry, looked up): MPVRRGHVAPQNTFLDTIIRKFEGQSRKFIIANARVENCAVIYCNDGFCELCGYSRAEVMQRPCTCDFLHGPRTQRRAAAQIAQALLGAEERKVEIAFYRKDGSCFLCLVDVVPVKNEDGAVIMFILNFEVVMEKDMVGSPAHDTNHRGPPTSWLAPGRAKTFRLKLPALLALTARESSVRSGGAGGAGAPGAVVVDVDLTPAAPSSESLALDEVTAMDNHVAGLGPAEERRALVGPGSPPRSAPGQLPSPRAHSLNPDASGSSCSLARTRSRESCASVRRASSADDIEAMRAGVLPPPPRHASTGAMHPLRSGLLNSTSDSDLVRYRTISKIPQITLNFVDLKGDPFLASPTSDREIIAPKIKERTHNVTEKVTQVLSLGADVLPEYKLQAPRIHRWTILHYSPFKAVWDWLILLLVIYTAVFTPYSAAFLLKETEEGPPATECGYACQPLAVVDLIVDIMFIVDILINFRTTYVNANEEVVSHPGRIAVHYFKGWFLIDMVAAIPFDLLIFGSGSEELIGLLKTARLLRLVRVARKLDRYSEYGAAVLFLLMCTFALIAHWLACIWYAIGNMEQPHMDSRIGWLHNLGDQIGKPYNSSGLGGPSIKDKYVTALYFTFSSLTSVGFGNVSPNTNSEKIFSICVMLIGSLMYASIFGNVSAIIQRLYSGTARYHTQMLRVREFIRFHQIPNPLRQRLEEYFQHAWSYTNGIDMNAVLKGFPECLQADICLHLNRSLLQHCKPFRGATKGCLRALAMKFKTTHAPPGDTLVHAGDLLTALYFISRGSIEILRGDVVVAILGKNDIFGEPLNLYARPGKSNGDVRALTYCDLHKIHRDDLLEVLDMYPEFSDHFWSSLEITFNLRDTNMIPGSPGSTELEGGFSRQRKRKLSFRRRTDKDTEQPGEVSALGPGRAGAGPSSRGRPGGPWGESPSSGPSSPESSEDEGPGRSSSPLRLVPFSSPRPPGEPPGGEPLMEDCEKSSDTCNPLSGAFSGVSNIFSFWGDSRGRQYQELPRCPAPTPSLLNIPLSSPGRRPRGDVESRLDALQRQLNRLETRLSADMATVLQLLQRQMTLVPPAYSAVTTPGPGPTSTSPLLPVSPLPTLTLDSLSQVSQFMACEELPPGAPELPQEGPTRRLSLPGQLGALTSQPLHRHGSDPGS
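U2OS cells were transduced with wild-type KCNH2 virus (2.03 x 10^8 / mL) for 4 h at room temperature, then cultured overnight at 37 C. Thallium flux was read with FluxOr dye. Rate constants were normalized to DMSO controls.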
ALOX12 inh: Primary qHTS assay for inhibitors of human arachidonate 12S-lipoxygenase (ALOX12): Round 2; Polyunsaturated fatty acid lipoxygenase ALOX12 (Homo sapiens), P18054; purified 12hLO, xylenol orange hydroperoxide absorbance; Potency, µM (titrated, usually from 108 µM), inactives show top-dose activity change, negative = inhibition, actives largely listed as inhibitors; 1.1% of 580,000 active; AID 1671190, 2021; active = well fitted inhibition curve with a large enough effect; inconclusive = small, poorly fitted or top-dose-only effect, or another doubt; inactive = no such curve, though single readings can be large or run the other way; also: potency is read from the fitted curve at half-maximal effect; % is scaled to controls: 0 for no effect and ±100 for the full control effect
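Purified human 12hLO at 150 nM in 25 mM Hepes, 0.01% Triton X-100, pH 7.0, preincubated 15 min at room temperature with compound. Reaction started with 40 uM arachidonic acid, 30 min at room temperature. Hydroperoxide measured by Fe-xylenol orange, 573/405 nm absorbance ratio.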
BCR signal inh: qHTS Assay to Find Inhibitors of Chronic Active B-Cell Receptor Signaling; 0.05% of 340,000 active; ABC-DLBCL IkBa-CBG/CBR reporter, luminescence ratio, 4 h; Potency, µM (top dose mostly 46.1 µM), for the others: top-dose activity change, negative = inhibition, hits mostly inhibitors; active = well fitted inhibition curve with a large enough effect in the signal ratio, with a control signal flat, not every such curve was filed as active; inconclusive = small, poorly fitted or top-dose-only effect, or effect the other way, or a change in a side signal; the % refers to the signal ratio;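 also: potency is read from the fitted curve at half-maximal effect; plate controls were basal doxycycline-induced cells for no effect and cells given 10 µM MG132 for full effect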
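Cell line TMD8 (human ABC DLBCL), stably expressing tet-inducible CBG68-IkBa fusion and CBR; IMDM/0.5% FBS; cpd up to 46 uM; dox induction, 4 h, 37C/5% CO2; dual luminescence; green/red ratio; MG132 control.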
* hit, by the source's call; u = inconclusive; x = no result shown; ! = not active in a repeat; [ ] = dose if it differs, or a comment. The list is not random: actives were taken first. Their share in the collection is about 3%.

SMILES	LDHA inh	KCNH2 3.1 block	ClpP mod	hERG WT inh	ALOX12 inh	BCR signal inh
CC1CCCCC1NC(=O)c1csc2ccccc12 (centres undefined)	5	x	x	x	u	x
COc1ccc(NC2CCN(C3CC(=O)N(c4ccc(F)c(Cl)c4)C3=O)CC2)cc1 (centres undefined)	15	-10	2.8µM*	3	15%	1%
FC(F)(F)c1cccc(CSc2ncnc3ccccc23)c1	-1	x	x	x	-3%	x
COC(=O)c1ccc2c(=O)[nH]c(CN3c4ccccc4CC3C)nc2c1 (centres undefined)	6	-7	-14%	-37	-1%	0%
COc1cccc(C2=CC(c3cc(Cl)ccc3OC(F)F)n3ncnc3N2)c1 (centres undefined)	2	x	x	x	u	x
O=C(C1=C(O)C(=O)N(CCc2ccccc2)C1c1cccs1)c1ccco1 (centres undefined)	-3	-124*	x	-1	u	0%
C=CCN(C(=O)CSc1nc2ccsc2c(=O)n1Cc1ccc(C(=O)O)cc1)c1ccccc1	2	11	-1%	-254*	0%	x
CC1Cc2ccccc2N1Cc1nc2cc(Cl)ccc2c(=O)[nH]1 (centres undefined)	6	-20	13µM*	-12	0%	27%
O=C(NC1CC1)c1cc2occc2n1Cc1ccccc1F	1	x	x	x	u	x
COc1ccc(C(=O)N2CCc3nn(Cc4ccccc4)c(=O)n3CC2)cc1F	x	x	x	x	37%	x
c1cc2nc(C34CC5CC(CC(C5)C3)C4)[nH]c2cn1	-33*	18	-2%	-2	-25%	-1%
CCCNC(=O)c1cc(-c2ccncc2)nc2ccccc12	-23	x	x	x	24%	x
CN(c1ccccc1)S(=O)(=O)c1cccc(C(=O)NC2CCCC2)c1	4	-6	32µM*	3	-2%	-5%
CSc1ccc(NC(=O)NCCCN2CCC(Cc3ccccc3)CC2)cc1	-2	-106*	1%	-48	u	u
CCOC(=O)c1ccc2nc(Nc3nc4ccc(F)cc4s3)sc2c1	-1	-6	16µM*	7	-11%	u
Cc1cc(OCC(=O)NCCCN(C)C)c2c(C)c(C)c(=O)oc2c1	-25	x	x	x	0%	x
O=C(CSc1cccc2cccnc12)Nc1cc(C(=O)O)cc(C(=O)O)c1	-6	44	x	-4	25µM*	-1%
CCOC(=O)c1nnn(-c2nonc2-n2cccc2)c1-c1cccc([N+](=O)[O-])c1	-4	0	28µM*	7	-5%	u
S=C(NCCc1ccccc1)NCCc1ccccc1	-3	-8	-2%	3	50µM*	u
CCn1nnnc1SCC(=O)c1c(C)c(C)cc(C)c1C	0	x	x	x	u	x
COc1ccc(C(=O)Nc2ccc(-c3ccc(C)o3)cc2)cc1S(=O)(=O)N1CCOCC1	-1	-71*	-9%	16	-15%	u
O=C(C1=C(O)C(=O)N(c2nc3ccc(Cl)cc3s2)C1c1ccco1)c1ccco1 (centres undefined)	1	3	-2%	-7	7.9µM*!	3%
COc1ccc(-c2cn3cccc(C)c3n2)cc1Br	-7	-2	u	19	u	u
COc1ccc(-c2cc(C(=O)NC3CC3)c3c(C4CCNC4)nn(C)c3n2)cc1 (centres undefined)	x	x	x	x	9%[6.33 µM]	x
O=C(Nc1nnc(C(F)(F)F)s1)C1CCN(C(=O)c2ccccc2Cl)CC1	0	x	x	x	-3%	x
SMILES	LDHA inh	KCNH2 3.1 block	ClpP mod	hERG WT inh	ALOX12 inh	BCR signal inh
CCOc1nc(-c2ccc(Cl)cc2Cl)ccc1C#N	-1	1	-3%	4	-9%	u
COc1ccc(C(CNC(=O)c2cccc(NS(=O)(=O)c3ccc(Br)cc3)c2)N(C)C)cc1 (centres undefined)	-1	-80*	x	7	u	u
CC(C)(C)n1nnnc1C(c1cc2cc3c(cc2[nH]c1=O)OCO3)N1CCN(c2ccccc2)CC1 (centres undefined)	8	3	22µM*	5	-21%	9%
COc1ccc2c(c1)C(n1ccc3ccccc31)C(=O)N2Cc1ccc(C(C)C)cc1 (centres undefined)	x	x	x	x	14µM*	x
Cc1cc(C(=O)COc2ccccc2C(N)=O)c(C)n1C1CC1	-2	-1	0%	2	-7%	u
COc1ccc(CNC(=O)Nc2ccc(C)cc2C)cc1	-2	-4	3%	-3	1%	-1%
Fc1cccc(F)c1-c1nc2c(s1)CCc1onc(-c3ccc(Br)cc3)c1-2	-8	6	-10%	-5	14µM*	x
COc1ccc(-c2nc(Cn3c(SCc4ccc(C)cc4)nc4ccncc43)c(C)o2)cc1OC	-2	-122*	u	-46	37%	u
Cc1cc(C)nc(N/N=C/c2sccc2C)n1	-11	5	x	17	12%	u
Cn1ccc2nc3ncnn3c(-c3ccccc3)c2c1=O	0	x	x	x	28%	x
O=C(NCc1ccccn1)c1cc(-c2ccc(Br)cc2)nc2ccccc12	-6	-12	u	1	-7%	0%
O=[N+]([O-])c1ccc(/C=N/Nc2nc(-c3ccccc3)c3cc(Br)ccc3n2)o1	-7	-101*	-2%	-17	-3%	18%
O=c1c2c(nc3cc(-c4ccc(Br)cc4)[nH]n13)CCCC2	-2	-9	x	-3	1%	1%
Cc1cccc(-n2ncc(C(=O)N3CCc4ccccc4C3)c2-n2cccc2)c1	7	x	x	x	u	x
O=C1Cc2c(-c3ccccc3OCc3ccccc3)n[nH]c2CN1Cc1ccccc1	x	x	x	x	52%[176 µM]	x
O=C(O)CN1C(=O)/C(=C\c2cn(-c3ccccc3)nc2-c2ccccc2)SC1=S	-12	0	x	-2	x	12%
CC1CN(CC(O)COC(c2ccc(Cl)cc2)c2ccc(Cl)cc2)CC(C)O1 (centres undefined)	1	-76*	-6%	u	u	-16%
Fc1ccccc1-c1ccc(-c2nn3c(-c4ccco4)nnc3s2)o1	-4	x	x	x	8.9µM*	x
